The chains are these.
T1: RBFOX1 RRM RbFoxmut (Fox-RRM*) (Homo sapiens, UniProt Q9NWB1 109-208, R118D;E147R;N151S;E152T)
T1 sequence: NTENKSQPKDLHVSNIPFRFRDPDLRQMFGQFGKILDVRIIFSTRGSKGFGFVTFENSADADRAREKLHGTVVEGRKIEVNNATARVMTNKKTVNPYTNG

B1: CGCCCUU (DNA:RNA)
RNA: GGGAGACCGGAAUUCAGAUUGUCCCGCCCUUUUAAAUCCCGUCGUAGCCACCA
DNA 1: CAATCTGAATTCCGGTCTCCC
DNA 2: TGGTGGCTACGACGGGATT
B2: UCGUUAU (DNA:RNA)
RNA: B1 RNA with C25U, G26C, C27G, C28U, C29U, U30A
DNA 1: CAATCTGAATTCCGGTCTCCC
DNA 2: TGGTGGCTACGACGGGATT
B3: UGUUAAA (DNA:RNA)
RNA: B1 RNA with C25U, C27U, C28U, C29A, U30A, U31A
DNA 1: CAATCTGAATTCCGGTCTCCC
DNA 2: TGGTGGCTACGACGGGATT
B4: UGUAUGC (DNA:RNA)
RNA: B1 RNA with C25U, C27U, C28A, C29U, U30G, U31C
DNA 1: CAATCTGAATTCCGGTCTCCC
DNA 2: TGGTGGCTACGACGGGATT
B5: CGUAAUG (DNA:RNA)
RNA: B1 RNA with C27U, C28A, C29A, U31G
DNA 1: CAATCTGAATTCCGGTCTCCC
DNA 2: TGGTGGCTACGACGGGATT
B6: UGUAAUG (DNA:RNA)
RNA: B1 RNA with C25U, C27U, C28A, C29A, U31G
DNA 1: CAATCTGAATTCCGGTCTCCC
DNA 2: TGGTGGCTACGACGGGATT
B7: UGUAUGA (DNA:RNA)
RNA: B1 RNA with C25U, C27U, C28A, C29U, U30G, U31A
DNA 1: CAATCTGAATTCCGGTCTCCC
DNA 2: TGGTGGCTACGACGGGATT
B8: UGUCGUA (DNA:RNA)
RNA: B1 RNA with C25U, C27U, C29G, U31A
DNA 1: CAATCTGAATTCCGGTCTCCC
DNA 2: TGGTGGCTACGACGGGATT
B9: UGUAUGG (DNA:RNA)
RNA: B1 RNA with C25U, C27U, C28A, C29U, U30G, U31G
DNA 1: CAATCTGAATTCCGGTCTCCC
DNA 2: TGGTGGCTACGACGGGATT
B10: UGUGUGG (DNA:RNA)
RNA: B1 RNA with C25U, C27U, C28G, C29U, U30G, U31G
DNA 1: CAATCTGAATTCCGGTCTCCC
DNA 2: TGGTGGCTACGACGGGATT
B11: UGUAGGG (DNA:RNA)
RNA: B1 RNA with C25U, C27U, C28A, C29G, U30G, U31G
DNA 1: CAATCTGAATTCCGGTCTCCC
DNA 2: TGGTGGCTACGACGGGATT
B12: UGUAAUC (DNA:RNA)
RNA: B1 RNA with C25U, C27U, C28A, C29A, U31C
DNA 1: CAATCTGAATTCCGGTCTCCC
DNA 2: TGGTGGCTACGACGGGATT
B13: UGUAGGC (DNA:RNA)
RNA: B1 RNA with C25U, C27U, C28A, C29G, U30G, U31C
DNA 1: CAATCTGAATTCCGGTCTCCC
DNA 2: TGGTGGCTACGACGGGATT
B14: UGUAUUC (DNA:RNA)
RNA: B1 RNA with C25U, C27U, C28A, C29U, U31C
DNA 1: CAATCTGAATTCCGGTCTCCC
DNA 2: TGGTGGCTACGACGGGATT
B15: UGCUAAU (DNA:RNA)
RNA: B1 RNA with C25U, C28U, C29A, U30A
DNA 1: CAATCTGAATTCCGGTCTCCC
DNA 2: TGGTGGCTACGACGGGATT
B16: AGCGUUA (DNA:RNA)
RNA: B1 RNA with C25A, C28G, C29U, U31A
DNA 1: CAATCTGAATTCCGGTCTCCC
DNA 2: TGGTGGCTACGACGGGATT
B17: GUGCUCG (DNA:RNA)
RNA: B1 RNA with C25G, G26U, C27G, C29U, U30C, U31G
DNA 1: CAATCTGAATTCCGGTCTCCC
DNA 2: TGGTGGCTACGACGGGATT
B18: CUUACCA (DNA:RNA)
RNA: B1 RNA with G26U, C27U, C28A, U30C, U31A
DNA 1: CAATCTGAATTCCGGTCTCCC
DNA 2: TGGTGGCTACGACGGGATT
B19: GAGUGUA (DNA:RNA)
RNA: B1 RNA with C25G, G26A, C27G, C28U, C29G, U31A
DNA 1: CAATCTGAATTCCGGTCTCCC
DNA 2: TGGTGGCTACGACGGGATT
B20: CAGCCAU (DNA:RNA)
RNA: B1 RNA with G26A, C27G, U30A
DNA 1: CAATCTGAATTCCGGTCTCCC
DNA 2: TGGTGGCTACGACGGGATT
B21: UGUAUUG (DNA:RNA)
RNA: B1 RNA with C25U, C27U, C28A, C29U, U31G
DNA 1: CAATCTGAATTCCGGTCTCCC
DNA 2: TGGTGGCTACGACGGGATT
B22: UGUAUCC (DNA:RNA)
RNA: B1 RNA with C25U, C27U, C28A, C29U, U30C, U31C
DNA 1: CAATCTGAATTCCGGTCTCCC
DNA 2: TGGTGGCTACGACGGGATT
B23: UGUUGUA (DNA:RNA)
RNA: B1 RNA with C25U, C27U, C28U, C29G, U31A
DNA 1: CAATCTGAATTCCGGTCTCCC
DNA 2: TGGTGGCTACGACGGGATT
B24: UGUCCCG (DNA:RNA)
RNA: B1 RNA with C25U, C27U, U30C, U31G
DNA 1: CAATCTGAATTCCGGTCTCCC
DNA 2: TGGTGGCTACGACGGGATT
B25: UGUAUCG (DNA:RNA)
RNA: B1 RNA with C25U, C27U, C28A, C29U, U30C, U31G
DNA 1: CAATCTGAATTCCGGTCTCCC
DNA 2: TGGTGGCTACGACGGGATT
B26: UGUAUUA (DNA:RNA)
RNA: B1 RNA with C25U, C27U, C28A, C29U, U31A
DNA 1: CAATCTGAATTCCGGTCTCCC
DNA 2: TGGTGGCTACGACGGGATT
B27: GCUAGGC (DNA:RNA)
RNA: GGGAGACCGGAAUUCAGAUUGUCCGCUAGGCUUAAAUCCCGUCGUAGCCACCA
DNA 1: CAATCTGAATTCCGGTCTCCC
DNA 2: TGGTGGCTACGACGGGATT
B28: UGCACAU (DNA:RNA)
RNA: B1 RNA with C25U, C28A, U30A
DNA 1: CAATCTGAATTCCGGTCTCCC
DNA 2: TGGTGGCTACGACGGGATT
B29: GACAGGU (DNA:RNA)
RNA: B27 RNA with C26A, U27C, C31U
DNA 1: CAATCTGAATTCCGGTCTCCC
DNA 2: TGGTGGCTACGACGGGATT
B30: AGUUAAU (DNA:RNA)
RNA: B1 RNA with C25A, C27U, C28U, C29A, U30A
DNA 1: CAATCTGAATTCCGGTCTCCC
DNA 2: TGGTGGCTACGACGGGATT
B31: UUGUCCC (DNA:RNA)
RNA: B1 RNA with C25U, G26U, C27G, C28U, U30C, U31C
DNA 1: CAATCTGAATTCCGGTCTCCC
DNA 2: TGGTGGCTACGACGGGATT
B32: UCGCGUC (DNA:RNA)
RNA: B27 RNA with G25U, U27G, A28C, G30U
DNA 1: CAATCTGAATTCCGGTCTCCC
DNA 2: TGGTGGCTACGACGGGATT
B33: CUUGUCC (DNA:RNA)
RNA: B27 RNA with G25C, C26U, A28G, G29U, G30C
DNA 1: CAATCTGAATTCCGGTCTCCC
DNA 2: TGGTGGCTACGACGGGATT
B34: UUGUGUC (DNA:RNA)
RNA: B27 RNA with G25U, C26U, U27G, A28U, G30U
DNA 1: CAATCTGAATTCCGGTCTCCC
DNA 2: TGGTGGCTACGACGGGATT
B35: UUGGGAA (DNA:RNA)
RNA: B27 RNA with G25U, C26U, U27G, A28G, G30A, C31A
DNA 1: CAATCTGAATTCCGGTCTCCC
DNA 2: TGGTGGCTACGACGGGATT
B36: UUGGGUG (DNA:RNA)
RNA: B1 RNA with C25U, G26U, C27G, C28G, C29G, U31G
DNA 1: CAATCTGAATTCCGGTCTCCC
DNA 2: TGGTGGCTACGACGGGATT
B37: CCUUGUC (DNA:RNA)
RNA: B27 RNA with G25C, A28U, G30U
DNA 1: CAATCTGAATTCCGGTCTCCC
DNA 2: TGGTGGCTACGACGGGATT
B38: UUGUGUG (DNA:RNA)
RNA: B1 RNA with C25U, G26U, C27G, C28U, C29G, U31G
DNA 1: CAATCTGAATTCCGGTCTCCC
DNA 2: TGGTGGCTACGACGGGATT
B39: GUGUGUC (DNA:RNA)
RNA: B27 RNA with C26U, U27G, A28U, G30U
DNA 1: CAATCTGAATTCCGGTCTCCC
DNA 2: TGGTGGCTACGACGGGATT
B40: UCGCGUG (DNA:RNA)
RNA: B1 RNA with C25U, G26C, C27G, C29G, U31G
DNA 1: CAATCTGAATTCCGGTCTCCC
DNA 2: TGGTGGCTACGACGGGATT
B41: UCGUGUC (DNA:RNA)
RNA: B27 RNA with G25U, U27G, A28U, G30U
DNA 1: CAATCTGAATTCCGGTCTCCC
DNA 2: TGGTGGCTACGACGGGATT
B42: UUGGGGG (DNA:RNA)
RNA: B27 RNA with G25U, C26U, U27G, A28G, C31G
DNA 1: CAATCTGAATTCCGGTCTCCC
DNA 2: TGGTGGCTACGACGGGATT

This note sets out measurements from PMC9911399, “Two distinct binding modes provide the RNA-binding protein RbFox with extraordinary sequence specificity”.

Changes are numbered by the printed parent chain; changes in the protein carry UniProt numbers. Over roughly 16,000 sequences, “ka relative to ugcaugu” has its median near 0.096; the highest 2% begin near 0.35. The sample holds the highest values, similar sequences and a random draw of the others, so the mix is not that of the screen.

The target of the assay is T1, RBFOX1 RRM RbFoxmut (Fox-RRM*). Put plainly: EMSA; HiTS-Eq, 1 nM pool, 10 min; buffer printed only for the single-RNA assays: 10 mM Tris pH 7.5, 150 mM NaCl, 3.4 mM EDTA, 0.001% NP-40, 30 C. The following applies: tags: His6 N-terminal (pET28a); label: 5' 32P. The method, boiled down:
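Purified wild-type or mutant RbFox RRM at increasing concentrations was equilibrated with 1 nM of 5′-radiolabelled RNA carrying 7 randomized nucleotides for 10 min in 50 µL. Unbound RNA was separated by 8% native PAGE and sequenced. Relative association constants came from read-count changes of each RNA species compared with the control reaction, normalised to the cognate motif.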
Regarding B1, the binding signal is 0.0724 KA relative to UGCAUGU.

Take B2: the binding signal was 0.11 KA relative to UGCAUGU.

Consider B3, for which the binding signal was 0.11 KA relative to UGCAUGU.

Turning to B4, the binding signal is 0.684 KA relative to UGCAUGU.

For B5, the binding signal was 0.157 KA relative to UGCAUGU.

As for B6, the binding signal is 0.381 KA relative to UGCAUGU.

Consider B7, for which the binding signal is 0.44 KA relative to UGCAUGU.

On to B8, for which the binding signal was 0.13 KA relative to UGCAUGU.

With B9, the binding signal is 0.394 KA relative to UGCAUGU.

Take B10: the binding signal is 0.173 KA relative to UGCAUGU.

As to B11, the binding signal was 0.0751 KA relative to UGCAUGU.

With B12, the binding signal was 0.157 KA relative to UGCAUGU.

B13: the binding signal was 0.115 KA relative to UGCAUGU.

With B14, the binding signal is 0.207 KA relative to UGCAUGU.

In the case of B15, the binding signal is 0.0977 KA relative to UGCAUGU.

Turning to B16, the binding signal was 0.113 KA relative to UGCAUGU.

With B17, the binding signal was 0.226 KA relative to UGCAUGU.

Regarding B18, the binding signal is 0.0834 KA relative to UGCAUGU.

B19: the binding signal was 0.258 KA relative to UGCAUGU.

Take B20: the binding signal is 0.0919 KA relative to UGCAUGU.

Consider B21, for which the binding signal was 0.691 KA relative to UGCAUGU.

For B22, the binding signal is 0.15 KA relative to UGCAUGU.

With B23, the binding signal is 0.307 KA relative to UGCAUGU.

Consider B24, for which the binding signal is 0.096 KA relative to UGCAUGU.

Regarding B25, the binding signal was 0.648 KA relative to UGCAUGU.

For the molecule B26, the binding signal was 0.175 KA relative to UGCAUGU.

As to B27, the binding signal was 0.0891 KA relative to UGCAUGU.

On to B28, for which the binding signal was 0.0893 KA relative to UGCAUGU.

Consider B29, for which the binding signal is 0.0716 KA relative to UGCAUGU.

Regarding B30, the binding signal is 0.0918 KA relative to UGCAUGU.

As for B31, the binding signal is 0.0731 KA relative to UGCAUGU.

For the molecule B32, the binding signal is 0.145 KA relative to UGCAUGU.

Take B33: the binding signal was 0.107 KA relative to UGCAUGU.

For B34, the binding signal is 0.357 KA relative to UGCAUGU.

In the case of B35, the binding signal is 0.14 KA relative to UGCAUGU.

As for B36, the binding signal is 0.373 KA relative to UGCAUGU.

B37: the binding signal was 0.226 KA relative to UGCAUGU.

In the case of B38, the binding signal was 0.491 KA relative to UGCAUGU.

In the case of B39, the binding signal was 0.329 KA relative to UGCAUGU.

Regarding B40, the binding signal was 0.153 KA relative to UGCAUGU.

B41: the binding signal is 0.359 KA relative to UGCAUGU.

For B42, the binding signal is 0.0724 KA relative to UGCAUGU.
